Columns and labels:
[1] = target: T1, Aspartate--tRNA(Asp/Asn) ligase (Mycobacterium tuberculosis (strain ATCC 25618 / H37Rv)) (UniProt P9WFW3); assay: Assay for Asp RNA synthetase-1 from Mycobacterium tuberculosis; assay type: functional; design: scale not given: direction of the effect not stated beside the values; details: 30 µM; also: in the data most compounds retested in dose-response had high values
T1 sequence (whole entry): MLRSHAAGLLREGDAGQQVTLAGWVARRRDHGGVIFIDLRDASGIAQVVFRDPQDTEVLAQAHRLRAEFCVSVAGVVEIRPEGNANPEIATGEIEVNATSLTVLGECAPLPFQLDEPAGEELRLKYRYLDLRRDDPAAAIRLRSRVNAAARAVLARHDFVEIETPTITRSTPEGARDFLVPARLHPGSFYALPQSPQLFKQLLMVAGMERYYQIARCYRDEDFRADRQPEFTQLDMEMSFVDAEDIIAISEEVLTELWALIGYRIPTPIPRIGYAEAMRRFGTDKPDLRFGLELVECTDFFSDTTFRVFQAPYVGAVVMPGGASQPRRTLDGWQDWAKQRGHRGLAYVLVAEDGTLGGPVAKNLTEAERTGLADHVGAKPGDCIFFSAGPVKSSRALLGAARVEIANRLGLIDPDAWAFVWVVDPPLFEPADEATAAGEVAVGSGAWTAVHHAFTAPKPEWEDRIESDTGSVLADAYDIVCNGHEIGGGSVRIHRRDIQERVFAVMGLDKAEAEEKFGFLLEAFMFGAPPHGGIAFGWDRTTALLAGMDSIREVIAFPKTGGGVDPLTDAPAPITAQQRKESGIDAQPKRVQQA

[2] = target: Shiga toxin 2 (Escherichia coli O157:H7) (UniProt P09385+P09386); assay: E. coli 0.157:H7 Shiga Toxin SOP - stx2 screening assay; assay type: functional; design: scale not given: direction of the effect not stated beside the values; details: 30 µM

| Structure (SMILES) | Percent Effect [1] [%] | Percent Effect [2] [%] |
| --- | --- | --- |
| O=S(=O)(Nc1cnn(C2CCOCC2)c1)c1ccc2c(c1)CCO2 | 0.452 | -15.1 |
| CCc1nccn1C1CCCN(C(=O)c2ccc(C(=O)NC)nc2)C1 (centres undefined) | 2.25 | 2.77 |
| Cc1occc1C(=O)N1CCCC2(CCN(CCN3CCCC3)C2=O)C1 (centres undefined) | 1.84 | -29.2 |
| CN(CC1CC1)c1ccc2ccc(C(=O)NCCN3CCOCC3)cn12 | -0.228 | -88.6 |
| CCOc1ccccc1OC1CCN(C(=O)c2cc[nH]n2)CC1 | 0.989 | 39.1 |
| CCN1CCN(C(=O)c2nc(C)n(-c3ccccc3Cl)n2)CC1 | -3.15 | 0.607 |
| Cc1ncc(CNC(=O)Nc2cc(C(F)(F)F)c[nH]c2=O)s1 | 2.67 | -19.6 |
| COCCN1CCC(NC(=O)C2(c3cc(C)cc(C)c3)CC2)CC1 | -4.05 | 22.9 |
| CCc1nc(C2CCCN2C(=O)c2c[nH]c(C)n2)no1 (centres undefined) | -7.28 | 0.205 |
| CN(C)C(=O)CC1CC2(CCNCC2)c2cc(F)ccc21 (centres undefined) | 2.15 | 1.21 |
| Cc1cc(C(=O)N2CCC(c3nccn3CCCN(C)C)CC2)no1 | 7.7 | -11.8 |
| Cc1cn2c(n1)CCC(NC(=O)c1cc(Br)cn1C)C2 (centres undefined) | -1.87 | -34.8 |
| O=C(CCCc1cn[nH]c1)N1CCOCC(O)C1 (centres undefined) | 5.55 | 5.53 |
| O=C(CCNC(=O)c1ccccc1N1CCOCC1)NC1CCCC1 | -1.94 | -19.9 |
| CCc1ccc(C2CCCCCN2Cc2nc(CCOC)no2)o1 (centres undefined) | 10.6 | -30.6 |
| COc1ccc(CNCCc2cc(F)cc3c2OCOC3)cc1O | 3.65 | -23.1 |
| CS(=O)(=O)NC1CCCN(C(=O)NCc2cc[nH]n2)C1 (centres undefined) | -0.0288 | 2.05 |
| CCCNC(=O)Nc1cc2c(cc1SC)OCCO2 | -0.324 | -0.581 |
| NC(=O)c1cc(NC(=O)N2CCCCCC2)ccc1F | 1.17 | -21.4 |
| Cc1nc(C2(O)CCCNCC2)sc1CCOc1ccc(Cl)cc1 (centres undefined) | -4 | -45.5 |
| O=C(O)[C@@H]1CN(C(=O)c2ccc3[nH]nnc3c2)C[C@H]1c1cccc(F)c1 | -0.0228 | -15.6 |
| CCn1cc(NC(=O)NCC(O)CN2CCc3ccccc3C2)cn1 (centres undefined) | 6.51 | -38.6 |
| Cc1cc(N2CCC(Cc3ccccc3)CC2)nc(-c2ccncc2)n1 | -0.602 | -32.9 |
| COCCN1CCC(CN(CC2CCCO2)C(=O)CCNC(C)=O)CC1 (centres undefined) | -0.167 | -3.65 |
| Cc1ncsc1CCC(=O)NCc1cc2n(n1)CCN(C(=O)N(C)C)C2 | -4.32 | -29.5 |
| Cn1cnnc1C1CCN(c2cncc(-n3cccn3)n2)CC1 | 0.324 | -33.6 |

| Structure (SMILES) | Percent Effect [1] [%] | Percent Effect [2] [%] |
| --- | --- | --- |
| CSc1nccn1-c1cccc(C(=O)NCC2CC2)c1 | 4.07 | 32 |
| c1cncc(COCc2nnc3n2CCN(Cc2ccsc2)C3)c1 | -0.684 | -54.6 |
| Cc1nc(CN2CCCC(NCc3c(C)nc4sccn34)C2)no1 (centres undefined) | 2.46 | -20.2 |
| CC(=O)c1cn(CCC(=O)N[C@H](C(=O)O)C(C)C)c2ccccc12 | -1.95 | -36.7 |
| Cn1cc2c(n1)C(COCC1CC1)CN(Cc1ccccn1)C2 (centres undefined) | -2.25 | 9.17 |
| O=C(CN1CCCC1Cn1cncn1)NCCc1c(F)cccc1F (centres undefined) | 1.46 | -12.5 |
| COCCOc1ccc(NC(=O)C2CC(=O)N(C)C2)cn1 (centres undefined) | 3.77 | -88.5 |
| Cc1ccc(C(NC(=O)CC2CCN(C(C)C)CC2)C(=O)O)cc1 (centres undefined) | -0.279 | 10.7 |
| Cc1nnc(C2Cc3ccccc3CN2Cc2ncc(C(C)(C)C)o2)o1 (centres undefined) | 0.807 | 8.47 |
| Cc1nccn1CC1CCCN1S(=O)(=O)Cc1ccccc1F (centres undefined) | 1.06 | -2.92 |
| COCCN1CCC(NCc2cccc(F)c2)C1 (centres undefined) | -3.37 | -17.4 |
| CC(=O)NCCN1CCC(c2cccs2)CC1 | -5.78 | 1.86 |
| c1cnn(Cc2nnc3n2CCCN(CC2CCOCC2)C3)c1 | 2.52 | 18.5 |
| CN(C)CCNC(=O)CNC(=O)N1CCc2c([nH]c3ccc(Cl)cc23)C1 | 6.71 | -77.4 |
| Cc1nc(C2CCCN2CC(=O)NCCc2ccsc2)no1 (centres undefined) | 1.22 | -9.77 |
| O=C(c1ccc(F)cc1F)N1C[C@@H](O)[C@H](N2CCOCC2)C1 | 4.46 | -20.4 |
| CC(C)NC(=O)N1C[C@H]2C[C@H](C(=O)NCc3ccccc3)[C@@H](C1)O2 | 2.3 | 1.68 |
| CN(Cc1nc(N)c2ccccc2n1)CC1CCCN1c1cccnn1 (centres undefined) | 4.61 | 24.7 |
| Cc1nc(NCCc2ccc(Cl)cc2)cc(C(=O)N2CCCCC2)n1 | 12.4 | -69.6 |
| COCCC(=O)N1CCn2c(COCC3CC3)cnc2C1C (centres undefined) | 3.62 | 5.04 |
| COCC(=O)N1CCO[C@H]2[C@H](OC)CC[C@@H]21 | 9.03 | 2.73 |
| COc1ccc(-n2nnc(C(=O)NC(C)C)c2C2CC2)cc1 | -4.62 | 10.4 |
| CN1CCN(C2CCN(CCOc3ccc(F)cc3)CC2)C1=O | -2.61 | -5.38 |
| Cc1nn(-c2ccccc2)cc1C(=O)N1CCCN2CCCC2C1 (centres undefined) | -6.57 | -22 |
| O=S1(=O)N=C(SCc2ccc(Cl)cc2)Nc2ccc(F)cc21 | -0.189 | -5.93 |
| Cc1nc(C(=O)N2CCCC2c2c(C)nn(C)c2C)ccc1C#N (centres undefined) | -1.21 | -18 |

| Structure (SMILES) | Percent Effect [1] [%] | Percent Effect [2] [%] |
| --- | --- | --- |
| CC(O)CN1CCN(Cc2csc(-c3ncccn3)n2)CC1 (centres undefined) | 2.19 | -19.8 |
| Fc1cnc(N2CCC3(COCc4cnc(NCC5CC5)nc43)C2)nc1 (centres undefined) | 1.39 | 2.48 |
| CCC(NC(=O)c1ccco1)c1ccccc1OCC(=O)N1CCCC1 (centres undefined) | 0.611 | -10.6 |
| Cn1cc(C[C@H]2[C@@H](O)CCN2C(=O)C2CC=CC2)cn1 | 7.16 | -21.6 |
| Cc1ccc2c(ccn2CCC(=O)NC[C@@H]2CCCN3CCCC[C@H]23)c1 | -0.958 | -5.27 |
| CN(Cc1ccc(C#N)cc1)Cc1noc(C(C)(C)C)n1 | -2.67 | -19 |
| CCN(CCNC(=O)c1ccccc1OCCOC)C1CC1 | -0.655 | -72 |
| CCOCC(O)CN1CCN(C(=O)CC(C)C)CC1 (centres undefined) | -2.19 | 18.6 |
| CNC(=O)c1ccc(CN2CCC(N(C)Cc3noc(C)n3)C2)cc1 (centres undefined) | -0.577 | 7.96 |
| CCCOCC(=O)NS(=O)(=O)c1ccc2c(c1)OCCCO2 | 1.8 | 17.6 |
| Cn1cccc1C(=O)N[C@@H]1CN(CC2CC2)[C@@H]2COC[C@@H]21 | 1.28 | -3.7 |
| CCn1cc(CN(C)S(=O)(=O)c2ccc(Cl)cc2)cn1 | -1.31 | -34 |
| Cn1cc(NC(=O)Cn2c(CS(C)(=O)=O)nc3ccccc32)cn1 | -0.299 | 1.48 |
| Cc1ccc(CNS(=O)(=O)CC2=NC(=O)n3cccc3C2=O)cc1 | 3.72 | 4.1 |
| O=C(NCCN1CCCc2ccccc21)c1scnc1Cl | -4.16 | 0.202 |
| COC1CC2(CCN(Cc3ccc4c(c3)OCO4)CC2)C1 | -2.25 | -2.07 |
| COc1ncccc1C(=O)N1CC[C@H]2C[C@@H](C)O[C@@H]2C1 | -1.34 | -45 |
| Cc1nc(C2CCCN(C(=O)c3cccc4c3OCO4)C2)no1 (centres undefined) | 5.25 | -12.6 |
| Cc1ccc(N2CC[C@H]3OCC[C@@]3(C(=O)NC(C)C)C2)nn1 | -2.66 | 7.17 |
| CCSCCNC(=O)C(c1cccc(F)c1)N(C)C (centres undefined) | 0.0558 | 12.8 |
| O=C(Cc1ccsc1)N1CCn2cc(CN3CCCC3)nc2C1 | -0.684 | -12 |
| Cc1noc(C)c1C(=O)N1CC[C@H]2C[C@@H](c3nccs3)O[C@@H]2C1 | 3.92 | 3.87 |
| Cn1cnc2c1C(COCc1ccccc1)N(Cc1ccncc1)CC2 (centres undefined) | 2.91 | -1.07 |
| Cc1nc(C2CCCN2Cc2nnc(C3CC3)o2)no1 (centres undefined) | 1.34 | 20 |
| CC(=O)Nc1nc(CN2CCCCC2Cn2cccn2)cs1 (centres undefined) | 8.39 | -4.08 |
| O=C(C1CCOCC1)N1CC[C@H]2C[C@@H](c3ccncn3)O[C@@H]2C1 | 1.69 | -27.6 |

| Structure (SMILES) | Percent Effect [1] [%] | Percent Effect [2] [%] |
| --- | --- | --- |
| c1ccc2cc(OCCN3CCn4c(nnc4C4CC4)C3)ccc2c1 | 3.95 | -16.6 |
| COc1ccc(CN(Cc2cccnc2)CC2CCCO2)c(OC)c1 (centres undefined) | -3.99 | -13.4 |
| CC(NC(=O)N(C)Cc1ccsc1)c1ccc2c(c1)CCC(=O)N2 (centres undefined) | -2.72 | 29 |
| Cc1ccc(C(=O)N2CCC3(CCN(C(=O)c4cccnc4)C3)CC2)o1 | 5.85 | -10.6 |
| O=C(c1cccc2c1OCO2)N1CCCC1c1noc(C2CC2)n1 (centres undefined) | -11.7 | -15.1 |
| CCOC(=O)NC(CNC(=O)CCc1ccccn1)CC(C)C (centres undefined) | 1.17 | 0.307 |
| CCc1nc(CN2CCCC(NCc3nnc(C4CC4)o3)C2)no1 (centres undefined) | -2.05 | 17.9 |
| Cn1cnc2c1CCN(Cc1csc(-c3ccsc3)n1)C2 | 3.77 | -95.3 |
| CCN1C(=O)C2(CCOCC2)c2cc(NC(=O)c3ccco3)ccc21 | -3.45 | -26.8 |
| CNS(=O)(=O)c1cccc(CNc2ccc(C(F)(F)F)nn2)c1 | -3.88 | 14.2 |
| O=C(c1cc(F)ccc1F)C1CCN(C(=O)c2cccnc2O)CC1 | -2.36 | 27.8 |
| Cc1cccc(CNC2CCCc3c2cnn3C)c1 (centres undefined) | 0.855 | -9.23 |
| COc1ccc(C(=O)NCCc2nnc3ccccn23)c(OC)c1 | 3.2 | -5.45 |
| O=C(NCC1CC1)N1CCN(Cc2ccc3c(c2)OCCO3)CC1 | 0.365 | 16.2 |
| COCCC(=O)N1CCc2cc(Cl)cc(Cl)c2C1 | 1.46 | -18.1 |
| Cc1ncsc1C(=O)N(C)Cc1cccc(Cl)c1 | -1.26 | 17.9 |
| c1cc(CNCC2OCCc3cn(CC4CCOCC4)nc32)ccn1 (centres undefined) | 4.2 | -5.21 |
| CCCc1n[nH]c(C2CN(CCCOc3ccccc3)CCO2)n1 (centres undefined) | 0.946 | 5.54 |
| Cn1cc(CN2CCCn3cnc(CN4CCCC4=O)c3C2)cn1 | 2.39 | -3.11 |
| Cc1nccn1-c1nccnc1C1CCN(Cc2ccc(F)cc2)CC1 | -0.338 | -6.1 |
| Cc1noc(CCCC(=O)NC(C)c2cn(-c3ccccc3)nn2)n1 (centres undefined) | -5.92 | 0.819 |
| CNS(=O)(=O)c1ccc(C(=O)N2CCCC(n3cccn3)C2)cc1 (centres undefined) | 0.589 | 2.6 |
| CC(C(=O)Nc1ccc(N2CCCC2)nc1)n1cncn1 (centres undefined) | 0.459 | 11.3 |
| Cc1cc(C[C@@H]2COC[C@H]2NCc2ccccc2C(F)(F)F)on1 | 2.34 | -7.33 |
